Reference: PubChem BioAssay AID504832 (National Center for Advancing Translational Sciences (NCATS), 2011)
Hit rate of the full screen: of about 310,000 compounds, about 18,000 (5.8%) were called active. Inconclusive results (about 22%) are left out. This excerpt belongs to a sample that is enriched for actives. A number with no mark means an inactive call. Calls come from the whole dose curve; as a rule, active = well fitted inhibition curve with a large enough effect; inconclusive = small, poorly fitted or top-dose-only effect, or another doubt; inactive = no such curve, though single readings can be large or run the other way. Non-standard residues stand in square brackets, D forms with d. Residues, ends and D or L forms follow the SMILES beside them. *: point of attachment. PhAc = O=C(Cc1ccccc1)*

Test: Primary qHTS for delayed death inhibitors of the malarial parasite plastid, 48 hour incubation
Conditions: P. falciparum luciferase growth in erythrocytes; series mostly up to 28.7 µM; activity change, negative = inhibition: at the top concentration
How it was run: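 Here the parasites carry a stable luciferase gene and grow inside erythrocytes in Albumax-based RPMI medium with compound for one erythrocytic cycle. Activity is scored as loss of luminescent signal.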
% is set by controls: 0 for no effect and ±100 for the full control effect; potency is the fitted concentration of half-maximal effect.

Row | SMILES | activity change, negative = inhibition | Potency
1 | CC1(NC(=O)CCS(=O)(=O)c2ccc(Cl)cc2)CCS(=O)(=O)C1 (centres undefined) | 4.95% | –
2 | Cc1ccc(S(=O)(=O)N2CCN(C)CC2)cc1 | 0% | –
3 | Cc1cc(-c2nnc(SCC(=O)Nc3ccc(S(N)(=O)=O)cc3)n2N)n[nH]1 | -13.5% | –
4 | O=C(CCl)Nc1ccc(Sc2ccc(NC(=O)CCl)cc2)cc1 | – | 3.29 µM (active)
5 | COc1ccc(C2=NN(C(=O)CCC(=O)O)C(c3cccs3)C2)cc1OC (centres undefined) | -8.8% | –
6 | NS(=O)(=O)c1ccc(NC(=S)N2CCCC2)cc1 | 18.3% | –
7 | Cc1ccc2nc(NC(=O)C3CSC4(C)CCC(=O)N34)sc2c1 (centres undefined) | 35.9% | –
8 | CCOC(=O)CCCNC(=O)COC(=O)/C=C/c1ccc2c(c1)OCO2 | 397% | –
9 | O=C(Nc1ccccc1N1CCOCC1)c1ccncc1 | -23.9% | –
10 | CCCCn1c(CN2CCN(CCO)CC2)nc2ccccc21 | -10.1% | –
11 | CCC(C)(C)NC(=O)C(c1cccn1C)N(Cc1ccc(C)cc1)C(=O)Cn1nnc2ccccc21 (centres undefined) | -9.89% | –
12 | Cc1ccc(OCC(=O)Nc2ccc(C(=O)O)cc2NC(=O)COc2ccc(C)c(C)c2)cc1C | 22.5% | –
13 | COC(=O)c1ccc2c(C(C)(C)O)c(C(C)(C)O)[nH]c2c1 | 24.6% | –
14 | O=C(CSc1nnnn1-c1ccc(O)cc1)c1ccc(F)cc1 | 31.6% | –
15 | CC(C)C[C@@H](NC(=O)[C@H]1CCCN1C(=O)Cc1ccccc1)C(N)=O (PhAc-[dP]-[dL]-NH2) | 8.09% [at 0.00184 µM] | –
16 | C=CCC(NCc1ccco1)c1ccc(OC)cc1 (centres undefined) | -2.5% | –
17 | COc1ccc(C)cc1NC(=O)CNCc1cccs1 | 3.51% | –
18 | CC(=O)c1ccc(S(=O)(=O)NCCC(=O)N2CCN(c3ccccn3)CC2)cc1 | -21.6% | –
19 | COc1cccc(/C(C)=N/Nc2ncc(Cl)cc2Cl)c1 | 113% | –
20 | C[C@@H]1NC(=O)[C@@]2(C)[C@@H](c3ccccc3)[C@H]3COc4ccccc4[C@@H]3N2C1=O | 5.3% | –
21 | CCOc1ccc(NC(=O)C2CCCN(C(=O)Nc3ccccc3)C2)cc1 (centres undefined) | -21.5% | –
22 | COCCCC1CCN(C(=O)C2CCC(=O)N(C3CCCCCC3)C2)CC1 (centres undefined) | -6.84% | –
23 | COC(=O)C1(C)CC1(c1ccccc1)c1ccccc1 (centres undefined) | -9.84% [at 0.00184 µM] | –
24 | CCCCn1c(N)c(N(CCC(C)C)C(=O)CC2OC(=O)c3ccccc32)c(=O)[nH]c1=O (centres undefined) | – | 8.28 µM (active)
25 | CCOC(=O)c1csc(NC(=O)Nc2cccc(OC)c2)n1 | 77.8% | –

Row | SMILES | activity change, negative = inhibition | Potency
26 | CCOc1ccc(N(CC)S(=O)(=O)c2cccc3nsnc23)cc1 | -1.52% | –
27 | COc1ccc(CCC(C)N2CCc3ccccc3C2)cc1 (centres undefined) | 19.6% | –
28 | COc1ccc(CNCCCO)cc1OC | 3.57% | –
29 | O=C(Nc1cccc(Cl)c1)c1cc(S(=O)(=O)N2CCCCC2)c[nH]1 | 19.9% | –
30 | Cc1cc(Cl)nc(NC(=O)Nc2cccc(Cl)c2)n1 | 90.5% | –
31 | O=C(C1=C[C@H](c2ccc(C(F)(F)F)cc2)C[C@H](OCc2ccc(CO)cc2)O1)N1CCN(Cc2ccccc2)CC1 | – | 3.7 µM (active)
32 | O=C(NCCOc1cccnc1)c1ccc(OC2CCN(Cc3ccccn3)CC2)cc1 | -22.5% | –
33 | CC(NS(=O)(=O)c1ccc(Br)cc1)C(=O)NCC1CCCO1 (centres undefined) | 6.32% | –
34 | C=CCCC(=O)Nc1nc(C)c(-c2csc(Nc3ccc(Cl)cc3)n2)s1 | – | 1.47 µM (active)
35 | CCN(CC)S(=O)(=O)c1ccc(N2CCOCC2)c(NC(=O)C2CSC3(C)CCC(=O)N23)c1 (centres undefined) | 0% | –
36 | Cc1ccc(S(=O)(=O)N(C)CC(=O)NCC(c2ccc(F)cc2)N2CCOCC2)cc1 (centres undefined) | – | 9.28 µM (active)
37 | CCC(=O)NCCc1nc2ccccc2n1CC | 2.61% | –
38 | CC(C)c1ccccc1OCC(O)CN(CC(O)COc1cccc2ccccc12)C(C)C (centres undefined) | – | 1.65 µM (active)
39 | O=C(NNC(=O)c1ccco1)Nc1ccccc1 | 21.8% | –
40 | CCCCn1c(-c2cccc(C)c2)nc2cc3[nH]c(=O)c(C(C)C)nc3cc21 | – | 9.28 µM (active)
41 | COc1ccc(-c2cc(C(=O)N3CCN(c4ccc(F)cc4)CC3)no2)cc1 | 1.13% | –
42 | Cc1cc(C)c(C)c(S(=O)(=O)Nc2ccc(O)cc2)c1C | – | 7.38 µM (active)
43 | Clc1ccc2nc(-c3ccccc3)nc(C(Cl)Cl)c2c1 | – | 10.4 µM (active)
44 | CCCc1cc(=O)oc2c(C)c(OCC(=O)N3CCC(C(=O)O)CC3)ccc12 | 1.02% | –
45 | Cc1ccc(N(Cc2ccc(C(=O)Nc3ccccc3C(=O)NCc3ccco3)cc2)S(C)(=O)=O)cc1C | – | 3.7 µM (active)
46 | O=C1C=C(c2ccnc3cc(Cl)ccc23)C[C@@H](c2ccc3c(c2)OCO3)C1 | – | 7.38 µM (active)
47 | CC(C)NC(=O)C(c1ccc(F)cc1)N(C(=O)CCC(=O)Nc1ccccn1)c1ccccc1F (centres undefined) | 20.9% | –
48 | CCCSc1nc(NCc2ccco2)c2c3c(sc2n1)COC(C)(CC)C3 (centres undefined) | – | 9.28 µM (active)
49 | CCCCC1(C(=O)OCC)NC(c2ccc(O)cc2)C2C(=O)N(c3ccccc3)C(=O)C21 (centres undefined) | 2.39% | –
50 | CCOC(=O)c1cccc(NC(=O)CN2C(=O)C3CC=CCC3C2=O)c1 (centres undefined) | 0.828% | –

Row | SMILES | activity change, negative = inhibition | Potency
51 | CCc1ccccc1NC(=O)CCOc1ccccc1 | -6.71% | –
52 | CS(=O)(=O)N(CC(=O)N1CCCCCC1)c1cccc(Cl)c1Cl | -10.5% | –
53 | COc1ccc(NC(=O)c2cnc(NS(=O)(=O)c3ccccc3)nc2)cc1 | 25.7% | –
54 | NC(=O)COC(=O)/C=C/c1ccc2ccccc2n1 | 0% | –
55 | CSc1ccc(CNCCN2CCOCC2)cc1 | -1.58% | –
56 | CC1(C)O[C@@H]2[C@H](O1)[C@@H](CO)O[C@H]2n1c(N2CCCCC2)nc2c(N)ncnc21 | -1.31% | –
57 | O=C(NCc1ccc2c(c1)OCO2)C1CCCN(S(=O)(=O)c2cccs2)C1 (centres undefined) | – | 9.28 µM (active)
58 | CCCCN(C(=O)c1ccc(C)o1)c1c(N)n(CCCC)c(=O)[nH]c1=O | 29.6% | –
59 | COc1ccc(/C=C/c2c(-c3cccc(C)c3)oc3ccc(-c4ccc5c(c4)OCO5)cc23)cc1 | 13.5% | –
60 | Fc1ccc(Cn2nnnc2C(c2cccs2)N2CCCCCC2)cc1 (centres undefined) | – | 13.1 µM (active)
61 | Cn1c(CCc2ccccc2)nnc1SCC(N)=O | 2.6% | –
62 | Cc1ccc2c(c1)N(CC(=O)NCCCN1CCCCC1)C(=O)c1cccnc1O2 | 5.21% | –
63 | CCC(Cc1ccccc1)NS(=O)(=O)c1ccc2c(c1)NC(=O)CS2 (centres undefined) | 3.04% | –
64 | Cc1[nH]n(C)c(=O)c1C(=O)c1c(-c2c(Cl)cccc2Cl)noc1C | -1.52% | –
65 | NC(=O)c1cc2ccccc2o/c1=N/NC(=O)c1cccc(F)c1 | 59.4% | –
66 | Cc1ccc(C)c(C(=O)N2CCC(n3nccc3NC(=O)C3CC3)CC2)c1 | 4.41% | –
67 | O=C(Nc1ccc(Br)cn1)c1ccc([N+](=O)[O-])o1 | -37.6% | –
68 | Nc1c(N(CCCO)C(=O)C2CCCC2)c(=O)[nH]c(=O)n1Cc1ccccc1 | 3.41% | –
69 | O=C(CN1CCN(c2nc(-c3ccccc3)cs2)CC1)NCc1ccc2c(c1)OCO2 | -11.5% | –
70 | CCCCn1c(CCCNC(=O)CC)nc2ccccc21 | 20.9% | –
71 | O=C(NCCc1ccc(C(F)(F)F)cc1)c1ccc2c(c1)OCO2 | 13% | –
72 | Cc1cccc2cc(CN(C(=O)c3cccs3)c3ccccc3)c(=O)[nH]c12 | -0.703% | –
73 | Cc1c(NC(=O)C(C)Oc2cccc(Cl)c2)c(=O)n(-c2ccccc2)n1C (centres undefined) | 32.1% | –
74 | Oc1c(C(c2ccccn2)N2CCOCC2)ccc2cccnc12 (centres undefined) | – | 9.28 µM (active)
75 | COc1ccc(C(=O)NC(=S)Nc2ccc(N3CCCC3)cc2)cc1OC | 2.93% | –

Row | SMILES | activity change, negative = inhibition | Potency
76 | NC(=O)COc1ccc2c3c(c(=O)oc2c1)CCCCC3 | 25.1% | –
77 | CC(OC(=O)c1ccc(S(=O)(=O)N2CCOCC2)cc1)c1ccccc1 (centres undefined) | -3.14% | –
78 | COCCCn1c2nc3ccccc3nc2c2c(=O)n(Cc3ccc(Cl)cc3)c(C)nc21 | -3.86% | –
79 | COc1ccc(C(C)NC(=S)NC2CCCCC2)cc1OC (centres undefined) | – | 2.08 µM (active)
80 | Cc1ccc(N2CCN(c3ccc([N+](=O)[O-])cn3)CC2)c(C)c1 | -8.92% [at 0.00184 µM] | –
81 | Cc1ccc(CSCC2Nc3ccc(C(=O)N4CCN(c5ccc(F)cc5)CC4)cc3NC2=O)cc1 (centres undefined) | 1.58% | –
82 | O=C(Cc1ccccc1F)NC1CCSc2ccccc21 (centres undefined) | 73.8% | –
83 | CC1(C)CCc2nc(SCc3ccccc3)c(C#N)cc2C1 | – | 5.22 µM (active)
84 | COC(=O)c1ccccc1NC(=O)Cn1nc(C(F)(F)F)c2c1CCC2 | -16.9% | –
85 | Cc1ccc(C(=O)OCC(=O)NC(=O)Cc2ccccc2)c(O)c1 | 0.538% | –
86 | COc1ccc(/C=C(\NC(=O)c2ccccc2)C(=O)NCCN2CCOCC2)cc1OC | 3.72% | –
87 | COc1cc(-c2n[nH]c(=S)n2Cc2ccccc2)cc(OC)c1OC | -6.15% | –
88 | CC(OC(=O)CN1C(=O)c2ccccc2C1=O)C(=O)c1ccccc1 (centres undefined) | -17.5% | –
89 | CCCc1cc(C(=O)Nc2ccc(Cl)cn2)cs1 | 274% | –
90 | CCCS(=O)(=O)Nc1ccc(-c2cn3c(n2)SCC3)cc1 | 24% | –
91 | O=C(NCCCn1ccnc1)c1cc(Br)c(Br)s1 | -13% | –
92 | CC(=O)Nc1ccc(/C=C/C(=O)c2ccccc2)cc1 | 48.1% | –
93 | O=C1C=C(c2cc(C(F)(F)F)cc(C(F)(F)F)c2)C[C@@H](c2ccc3c(c2)OCO3)C1 | – | 8.28 µM (active)
94 | Cc1csc(NC(=O)CSc2nc(=O)n(CCCN(C)C)c3c2CCC3)n1 | 11.7% | –
95 | COc1ccc(C)cc1NC(=O)CSc1nnc(CC(=O)Nc2ccccc2F)n1C | -53.1% | –
96 | CN(C)CCOc1ccc(Cl)cc1C(C)(C)C | -12.2% | –
97 | O=C(NCC1CCCO1)c1ccc2ccccc2n1 (centres undefined) | 59.7% | –
98 | Cc1ccc(C)c(N2CCN(C(=O)CCCCCn3c(=S)[nH]c4ccc(N5CCOCC5)cc4c3=O)CC2)c1 | – | 7.38 µM (active)
99 | COc1ccc(C2C(C(=O)Nc3ccccc3OC)=C(C)Nc3nnnn32)c(OC)c1 (centres undefined) | -15.3% | –
